The values below come from PubChem BioAssay (NCATS).

SMILES strings stand for the structures. Several values for one entry are separate records, joined by “and”; a condition that tells them apart may be missing. Equal entries are not always repeated. Inconclusive results are not listed. A number with no mark means an inactive call. Activity calls are given as the source filed them. The call rests on the fitted dose curve; in most records, active means well fitted activation curve with a large enough effect; inconclusive means small, poorly fitted or top-dose-only effect; inactive means no such curve, though single readings can be large or run the other way.
Potency means the concentration at half of the fitted maximal effect.

The target of the experiment is Cellular tumor antigen p53 (Homo sapiens) (UniProt P04637). Briefly: Primary qHTS for small molecule compounds that upregulate eGFP-tagged delta133p53alpha (in N-terminal) cells. (AID 2060322). Further: nearly all actives have a fitted effect of over 75% in size.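 On activation: series mostly up to about 56 µM; 0% = DMSO vehicle and 100% = reference activator.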 As to conditions: NCI-H358 eGFP-delta133p53alpha fluorescence, 24 h; activation: stronger effect = higher value. A digest of the protocol: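 NCI-H358 cells pre-induced 24 h with 10 ng/ml doxycycline to express N-terminal eGFP-delta133p53alpha, then dosed 24 h at 37C without doxycycline; fixed, Hoechst-stained, GFP intensity by laser scanning cytometry, normalized to DMSO (0%) and 57.5 uM 5-azacytidine (100%).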
Sequence of Cellular tumor antigen p53 (Homo sapiens) (P04637 whole entry, looked up): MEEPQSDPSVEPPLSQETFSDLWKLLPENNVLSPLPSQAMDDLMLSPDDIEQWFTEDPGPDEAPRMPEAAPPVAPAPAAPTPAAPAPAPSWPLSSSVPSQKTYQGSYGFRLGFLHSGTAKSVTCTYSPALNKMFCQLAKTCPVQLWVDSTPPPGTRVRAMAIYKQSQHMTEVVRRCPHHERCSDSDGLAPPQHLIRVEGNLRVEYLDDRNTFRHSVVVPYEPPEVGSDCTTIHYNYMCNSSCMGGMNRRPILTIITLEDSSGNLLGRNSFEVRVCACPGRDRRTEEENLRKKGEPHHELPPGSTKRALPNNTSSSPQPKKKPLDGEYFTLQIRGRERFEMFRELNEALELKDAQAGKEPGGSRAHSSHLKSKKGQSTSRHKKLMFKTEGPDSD
As for `C[n+]1c2cc(N)ccc2cc2ccc(N)cc21` (tested in a mixture with another compound), the activation is -29.9%.

In the case of `Cc1ccc(C(=O)C(=O)O)cc1C`, the activation was -13%.

For `Cc1c(O)cccc1C(=O)N[C@@H](CSc1ccccc1)[C@H](O)CN1C[C@H]2CCCC[C@@H]2C[C@@H]1C(=O)NC(C)(C)C`, the activation was -23%.

For `C[C@H](NC(=O)/C(C#N)=C/c1ccc(O)c(O)c1)c1ccccc1`, the activation is -11.2%.

`Nc1ncnc2nc[nH]c12`: the activation is 18.4%.

With `COC(=O)[C@]12CCC(C)(C)C[C@@H]1[C@@H]1C(=O)C=C3[C@@]4(C)C=C(C#N)C(=O)C(C)(C)[C@@H]4CC[C@@]3(C)[C@]1(C)CC2`, the Potency was 10.9 µM (active).

On to `N[C@@H](Cc1cc(I)c(O)c(I)c1)C(=O)O`, for which the activation was 4.18%.

Take `C[C@@H]1CCN(C(=O)CC#N)C[C@H]1N(C)c1ncnc2[nH]ccc12`: the activation was -11.8%.

On to `Cc1cc(NC(=O)C2=C(O)c3ccccc3S(=O)(=O)N2C)no1`, for which the activation is -0.837%.

As for `CC(C(=O)O)c1ccc(C(=O)c2ccccc2)s1` (stereo unspecified), the activation was 0%.

For the molecule `CC(C)=CCNc1ncnc2c1ncn2[C@@H]1O[C@H](CO)[C@@H](O)[C@H]1O`, the activation was -20.9%.

In the case of `O=C1Nc2cc(Cl)ccc2Oc2ccccc21`, the activation was -1.69%.

For the molecule `Nc1ncnc2c1ncn2Cc1c(F)cccc1Cl`, the activation was -17.6%.

For `CCCCCOC(=O)Nc1nc(=O)n([C@@H]2O[C@H](C)[C@@H](O)C2O)cc1F` (stereo partly specified), the activation is -14.6%.

In the case of `CCOc1ccc(NC(=O)CC(C)O)cc1` (stereo unspecified), the activation is -0.837%.

In the case of `CCC(=C(CC)c1ccc(O)cc1)c1ccc(O)cc1`, the activation was -17%.

With `C#C[C@]1(O)CC[C@H]2[C@@H]3CCC4=CC(=O)CC[C@@H]4[C@H]3CC[C@@]21C`, the activation is 7.34%.

In the case of `O=C(O)c1ccccc1NCCc1ccccc1`, the activation is -1.69%.

On to `C[C@H]1[C@H](O)O[C@@H]2O[C@@]3(C)CC[C@@H]4[C@H](C)CC[C@@H]1[C@@]24OO3`, for which the Potency is 21.7 µM (active).

Take `Nc1cccc2c1CN(C1CCC(=O)NC1=O)C2=O` (stereo unspecified): the activation was 21.6% and -10.9%.

As to `Nc1ncn([C@@H]2O[C@H](CO)[C@@H](O)[C@@H]2O)c(=O)n1`, the activation was 26.1%.

Take `CCCCCCCCCCCCCCCCCC(=O)O`: the activation is 24.3%.

As to `Cc1cc2nc3c(=O)[nH]c(=O)nc-3n(C[C@H](O)[C@H](O)[C@H](O)CO)c2cc1C`, the activation is -36.8%.

Turning to `CC(C)=CCCC(C)=CCCC(C)=CCSc1ccccc1C(=O)O`, the activation was 4.74%.

In the case of `CCN1CC(CCN2CCOCC2)C(c2ccccc2)(c2ccccc2)C1=O` (stereo unspecified), the activation was 5.08%.

As to `COCCc1ccccn1`, the activation was 15.1%.

As to `Cc1cc(O)c2c(O)c3c(O)cccc3cc2c1`, the activation is 0.837%.

In the case of `COc1ccc(-c2ccc(-c3cn(C(=O)N4CCCCC4c4ccccc4)nn3)cc2)cc1` (stereo unspecified), the activation was -8.11%.

In the case of `CC(C)(C)NCC(O)COc1ccc(NC(=O)NC2CCCCC2)cc1` (stereo unspecified), the activation is 5.08%.

Consider `C=C[C@@]1(C)CC(=O)[C@]2(O)[C@@]3(C)[C@@H](O)CCC(C)(C)[C@@H]3[C@H](O)[C@H](OC(C)=O)[C@@]2(C)O1`, for which the activation is -2.51%.

In the case of `NC(=O)N[C@@H](CCC(=O)O)C(=O)O`, the activation is -5.02%.
